Values without a mark were called inactive. Calls come from the whole dose curve; as a rule, active = well fitted cell-killing curve with a large enough effect; inconclusive = small, poorly fitted or top-dose-only effect; inactive = flat fitted curve, though single readings scatter.
assay: Cell Viability - LYMP1-003 - Assay at 24 hr (AID 963); conditions: LYMP1-003 lymphoblastoid cell viability; series mostly up to 92.2 µM; viability change, negative = cytotoxic: at the top concentration;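 note: plate controls were DMSO only for no effect and tetraoctylammonium bromide positive control for full effect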
Source text: NIH Chemical Genomics Center [NCGC]
NIH Molecular Libraries Screening Centers Network [MLSCN]
National Institutes of Environmental Health Sciences [NIEHS]
National Toxicology Program [NTP]
We have developed a 1536-well cell-based assay for quantitative high throughput screening (qHTS) against a number of cell lines to determine in vitro cytotoxicity of small molecules. This particular assay uses a human lymphoblastoid cell line (LYMP1-003) purchased from Coriell Institute for Medical Research.
NCGC Assay Protocol Summary:
The CellTiter-Glo luminescent cell viability assay (Promega) is a homogeneous method to measure the number of viable cells in culture. The end point readout of this assay is based on quantitation of intracellular ATP, an indicator of metabolic activity, using the luciferase reaction. Luciferase catalyzes the oxidation of beetle Luciferin to oxyluciferin and light in the presence of ATP. The luminescent signal is proportional to amount of ATP present.
Using the CellTiter-Glo luminescent cell viability assay, the amount of cellular ATP was measured in the lymphoblastoid cell line with complete culture medium following compound treatment for 24 hours. The assay was performed in opaque white Kalypsys 1536-well plates. In the screen, tetraoctylammonium bromide was used as positive control. Library compounds were measured for their ability to cause acute toxicity in the cell line, as reflected by a decrease in intracellular ATP levels, in a concentration-dependent manner. […] AC50 values were determined from concentration-response data modeled with the standard Hill equation.
qHTS protocol for CellTiter Glo lymphoblastoid cellular assay
[Step] [Parameter] [Value] [Description]
1. Reagent; 5 uL; 2500 lymphoblastoid cells/well
2. Time; 5 hr; 37 C incubation
4. Controls; 23 nL; Tetraoctylammonium bromide 6.4pM to 92 uM
5. Time; 24 hr; 37 C incubation
6. Reagent; 5 uL; CellTiter Glo reagent
7. Time; 30 min; Room Temperature
8. Detection; Luminescence; Viewlux plate reader
Keywords: cell viability, cytotoxicity, lymphoblastoid cell line, luminescence, NTPHTS, NTPHTS_NCGC, NIEHS, DSSTox, MLSMR, MLSCN, NIH Roadmap, qHTS, NCGC

SMILES | viability change, negative = cytotoxic
CC1CC(OC(=O)c2ccccc2O)CC(C)(C)C1 (configuration not stated) | -5.9%
CC(=O)Nc1ccc(C(=O)O)cc1 | -4.91%
CC(=O)Nc1cccc(O)c1 | 2.19%
O=C(c1ccccc1)C(O)c1ccccc1 (configuration not stated) | -0.594%
C=CCNC(N)=S | -0.247%
Cc1c(N(C)C)c(=O)n(-c2ccccc2)n1C | -0.11%
Cc1cc(C)nc(NS(=O)(=O)c2ccc(N)cc2)n1 | -0.546%
CC(=O)OCC(COC(C)=O)OC(C)=O | -0.122%
FC(F)(F)C(Cl)Br (configuration not stated) | 5.71%
CCN(CC)C(=O)c1cccc(C)c1 | 0.191%
CCCCOC(=O)c1ccc(N)cc1 | 1.5%
CCCCCCCC(=O)OCC(COC(=O)CCCCCCC)OC(=O)CCCCCCC | -2.48%
CCCCCC(N)=O | 1.54%
O=C1c2cccc(O)c2C(=O)c2c(O)cccc21 | -1.81%
O=C1C(c2[nH]c3ccccc3c2O)=Nc2ccccc21 | -2.6%
COc1ccc(O)cc1 | 0.963%
CC(=O)Nc1ccccc1 | -1.94%
O=C(O)CCCCC1CCSS1 (configuration not stated) | -1.31%
CCCC(O)C(CC)CO (configuration not stated) | -1.28%
CC(=O)NS(=O)(=O)c1ccc(N)cc1 | -2.71%
Cc1cc(=O)[nH]c(=S)[nH]1 | 0.992%
Nc1ccc(S(=O)(=O)c2ccc(N)cc2)cc1 | -0.308%
